Compound activity from PubChem.
This excerpt belongs to a sample that is enriched for hits.
aSyn yeast rescue: qHTS of alpha-syn Inhibitors: NCGC Sytravon Library Screen; S. cerevisiae alpha-synuclein toxicity rescue, BacTiter-Glo growth, 24 h; Potency, µM (titrated, usually from 46.1 µM), actives largely listed as activators; hit rate 0.02% among 94,000; AID 1347070, 2019; active = well fitted activation curve with a large enough effect; also: 0% is about no effect
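Growth restoration measured by BacTiter-Glo luminescence after 24 hr at 30 deg C; alpha-synuclein yeast, raffinose-pregrown to mid-log, were added at OD600=0.02 in galactose medium onto pinned compounds.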
An asterisk follows results filed as active; i = inactive. Potency is read from the fitted curve at half-maximal effect.

SMILES	aSyn yeast rescue
CC(C)c1cnc2c(c1SCC(=O)Nc1ccccc1C(F)(F)F)c(=O)n(C)c(=O)n2C	i
COc1cccc(C(=O)c2cn(CC(=O)Nc3ccc4c(c3)OCCO4)c3nc(C)ccc3c2=O)c1	i
COC(=O)CCNC(=O)NC(CCC(C)C)c1c(-n2cccc2)sc2c1CCN(C)C2 (stereo unspecified)	i
Cc1oc(-c2ccc(Cl)cc2)nc1CSCC(=O)NCc1ccccc1Cl	i
CCc1ccc(NS(=O)(=O)c2c(-c3ccccc3)csc2C(=O)OC)cc1	25.1µM*
CC(=O)C1=C(c2ccc(C)cc2)N(C(C)=O)n2c(nnc2-c2ccccc2)S1	i
Cc1oc(-c2cccc(Cl)c2)nc1CSCC(=O)NCc1ccccc1Cl	20µM*
CCOC(=O)N1CCc2c(sc3c2c(=O)n(CCc2ccccc2)c(=O)n3CC(=O)Nc2ccccc2C)C1	i
O=C(CCSCc1ccc(Cl)cc1)NCc1ccc(F)cc1Cl	i
Cc1nc2scc(C)n2c(=O)c1S(=O)(=O)Nc1cccc(O)c1	i
COC(=O)c1scc(-c2ccccc2)c1S(=O)(=O)Nc1cccc(C)c1C	i
Cc1ccccc1NC(=O)Cn1c(=O)n(Cc2ccc3c(c2)OCO3)c(=O)c2ccc(C(=O)NC3CCCCC3)cc21	i
CCOC(=O)c1sc(N2C(=O)c3oc4ccc(F)cc4c(=O)c3C2c2ccc(O)cc2)nc1C (stereo unspecified)	i
CCn1c(=O)c2sccc2n2c(CCC(=O)NCc3ccc(Cl)cc3)nnc12	i
Cc1ccccc1OCCn1c(CCNC(=O)C2CCCCC2)nc2ccccc21	i
CSc1ccc(CCNC(=O)Cn2ncc3c(=O)oc4ccccc4c32)cc1	i
COC(=O)c1scc(-c2ccc(C)cc2)c1S(=O)(=O)Nc1cc(OC)c(OC)c(OC)c1	i
Cn1cnc(S(=O)(=O)N2CCC(C(=O)Nc3ccc(OC(F)(F)F)cc3)CC2)c1	i
CCc1ccc(NC(=O)CN2C(=O)CCSc3ccccc32)cc1	i
CCN(Cc1ccccc1)C(=O)Cn1c(=O)n(Cc2ccccc2)c(=O)c2c1c1cc(OC)ccc1n2C	i
O=C(CC1C(=O)OCCN1Cc1ccccc1)Nc1cccc(Cl)c1 (stereo unspecified)	i
O=C(CCSCc1cccc(Cl)c1)NCc1ccc(F)cc1Cl	28.2µM*
Cc1ccc(CNC(=O)CSCc2nc(-c3ccc(Cl)cc3)oc2C)cc1	i
COc1ccc(OC)c(NC(=O)CC(=O)Nc2ccc3nc4n(c(=O)c3c2)CCCCC4)c1	i
CCOc1ccc(NC(=O)CCCc2nc(-c3cccc(OC)c3)no2)cc1	i
SMILES	aSyn yeast rescue
COc1cc(OC)c(NC(=O)CCn2cnc3onc(-c4ccc(F)cc4)c3c2=O)cc1Cl	i
CCOc1ccc(CNC(=O)C2Cc3ccccc3N2C(=O)CC)cc1OC (stereo unspecified)	i
COc1ccc(C(=O)N2CCC(C(=O)Nc3ccccc3Cl)CC2)cc1	i
CCCCSCCCNC(=O)c1cn(C)c2ccc(S(=O)(=O)N3CCCCCC3)cc2c1=O	i
CCOc1ccc(C(C)C)cc1S(=O)(=O)Nc1cccc(-c2ccc(N3CCOCC3)nn2)c1	i
Cc1ccccc1S(=O)Cc1ccc(C(=O)NC2CCCCCC2)o1 (stereo unspecified)	i
Cc1nc2scc(C)n2c(=O)c1S(=O)(=O)Nc1cccc(C(F)(F)F)c1	11.2µM*
CCOC(=O)c1scc(-c2ccccc2)c1S(=O)(=O)Nc1ccccc1OC	i
CCN(CC)c1ccc(C2C(C(N)=O)=C(C)Nc3nc(SCc4ccccc4Cl)nn32)cc1 (stereo unspecified)	i
CCOc1ccc(-c2cc(C)n3nc(C(=O)Nc4cc(Cl)ccc4O)cc3n2)cc1	i
O=C(CCSCc1ccccc1Cl)NCc1ccc(F)cc1Cl	i
O=C(NCc1ccc(F)cc1)c1ccc2c(c1)nnn2C1CCCC1	i
